We go through 8 compounds from PubChem BioAssay (NCI).

The panel holds about 83,000 compounds, 20% with a hit somewhere; the sample as a whole holds those more often.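 Activity criterion: percent growth below 10, measured after cells in 96-well plates were exposed to a single compound concentration for 48 hours.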 A number with no mark means an inactive call. The source made the active and inactive calls.

Test systems include SK-MEL-2 melanoma; EKVX NSCLC; SN12C renal; UO-31 renal; TK-10 renal; ACHN renal; CAKI-1 renal; A498 renal; CCRF-CEM leukemia; MOLT-4 leukemia; SR leukemia; RPMI-8226 leukemia; OVCAR-8 ovarian; OVCAR-5 ovarian; SK-OV-3 ovarian; IGROV1 ovarian; OVCAR-3 ovarian; HS 578T breast; NCI/ADR-RES ovarian; OVCAR-4 ovarian.
Assay in all cases: NCI-60 one-dose screen, 48 h (100 = growth as untreated, 0 = no growth, -100 = all killed)
Holding throughout (settings): 10 µM unless noted

Take `C[C@]12CCC(=O)C[C@H]1CC[C@@H]1[C@@H]2CC[C@@]2(C)[C@H]1CC[C@]2(O)C(=O)CO`: the growth is 106% in the experiment on SK-MEL-2 melanoma; 107% in the experiment on EKVX NSCLC; 101% in the experiment with SN12C renal; 91.6% in the experiment with UO-31 renal; 131% with TK-10 renal; 96.7% in the experiment on ACHN renal. Besides, the growth with CAKI-1 renal was 106%; in the experiment with A498 renal, 97.1%; with CCRF-CEM leukemia, 105%; in the experiment on MOLT-4 leukemia, 107%; with SR leukemia, 106%; in the experiment on RPMI-8226 leukemia, 103%. In addition, the growth was 108% with OVCAR-8 ovarian; 92.3% in the experiment with OVCAR-5 ovarian; 105% in the experiment on SK-OV-3 ovarian; 103% in the experiment on IGROV1 ovarian; 115% with OVCAR-3 ovarian; 99.1% with HS 578T breast. The growth in the experiment with NCI/ADR-RES ovarian was 107%.

For the compound `C[C@@H]1CC[C@@H]2[C@@H]1[C@H](OC(=O)/C=C/c1ccccc1)[C@]1(CCCOCCOCCOCCOC(=O)CCCC[C@@H]3SC[C@@H]4NC(=O)N[C@@H]43)C[C@@H](OC(=O)CO)[C@@]2(C)O1`, the growth is 108% in the experiment on SK-MEL-2 melanoma; 101% in the experiment on EKVX NSCLC; 106% in the experiment on SN12C renal; 83.1% with UO-31 renal; 99% in the experiment with TK-10 renal; 102% in the experiment on ACHN renal. The growth in the experiment with CAKI-1 renal is 91.5%; in the experiment with A498 renal, 97.1%; in the experiment on CCRF-CEM leukemia, 98.2%; with MOLT-4 leukemia, 97.9%; in the experiment on SR leukemia, 88.3%; in the experiment on RPMI-8226 leukemia, 112%. Further, the growth is 101% with OVCAR-5 ovarian; 95.7% in the experiment on OVCAR-4 ovarian; 102% in the experiment on SK-OV-3 ovarian; 107% with IGROV1 ovarian; 104% with OVCAR-3 ovarian; 99.5% with HS 578T breast. Moreover, the growth with NCI/ADR-RES ovarian is 105%.

Turning to `O=C(O)c1ccc(CO)o1`, the growth with SK-MEL-2 melanoma is 92.3%; with EKVX NSCLC it was 105%; with SN12C renal, 104%; in the experiment with UO-31 renal it was 97.7%; with TK-10 renal, 103%; with ACHN renal it was 105%. The growth in the experiment on CAKI-1 renal was 102%; with A498 renal it was 114%; in the experiment on CCRF-CEM leukemia, 106%; with MOLT-4 leukemia, 100%; in the experiment with SR leukemia, 100%; in the experiment on OVCAR-8 ovarian, 95.5%. For the same compound, the growth was 108% in the experiment on OVCAR-5 ovarian; 98.3% in the experiment on OVCAR-4 ovarian; 116% in the experiment on SK-OV-3 ovarian; 109% in the experiment with IGROV1 ovarian; 112% in the experiment with OVCAR-3 ovarian; 106% with HS 578T breast. Also, the growth with NCI/ADR-RES ovarian is 116%.

For the compound `CCCCC1COc2cccc3c(SCC(=O)N(C)c4cccc(Cl)c4)cc[n+]1c23` (configuration not stated), the growth in the experiment on SK-MEL-2 melanoma is 105%; with EKVX NSCLC it was 113%; in the experiment with SN12C renal, 94.4%; in the experiment on UO-31 renal, 90.7%; with TK-10 renal it was 110%; in the experiment with ACHN renal, 101%. The growth in the experiment with CAKI-1 renal was 102%; in the experiment with A498 renal, 106%; with CCRF-CEM leukemia, 105%; in the experiment with MOLT-4 leukemia it was 109%; with SR leukemia, 100%; in the experiment on OVCAR-8 ovarian, 118%. Besides, the growth was 109% in the experiment with OVCAR-5 ovarian; 129% in the experiment with OVCAR-4 ovarian; 108% in the experiment on SK-OV-3 ovarian; 112% in the experiment with IGROV1 ovarian; 121% in the experiment on OVCAR-3 ovarian; 109% in the experiment with HS 578T breast. Moreover, in the experiment on NCI/ADR-RES ovarian, the growth is 111%.

On to `CCc1nc2ccccc2[nH]1`, for which the growth in the experiment with SK-MEL-2 melanoma was 127%; in the experiment with EKVX NSCLC, 112%; in the experiment on SN12C renal it was 95.6%; with UO-31 renal it was 80.1%; in the experiment with TK-10 renal, 118%; in the experiment with ACHN renal it was 108%. For the same compound, the growth in the experiment with CAKI-1 renal was 109%; in the experiment on A498 renal, 96.1%; with CCRF-CEM leukemia, 98.8%; in the experiment with MOLT-4 leukemia, 97.5%; with SR leukemia, 100%; in the experiment with RPMI-8226 leukemia it was 98.9%. For the same compound, the growth is 110% in the experiment with OVCAR-5 ovarian; 112% with OVCAR-4 ovarian; 105% with SK-OV-3 ovarian; 130% in the experiment on IGROV1 ovarian; 119% with OVCAR-3 ovarian; 94.3% in the experiment with HS 578T breast. The growth in the experiment with NCI/ADR-RES ovarian is 111%.

`O=C(Nc1ccccc1)c1sc(-c2cccc(C(F)(F)F)c2)cc1O`: the growth is 33.4% in the experiment on SK-MEL-2 melanoma; 81.5% with EKVX NSCLC; 83.7% with SN12C renal; 77.6% in the experiment with UO-31 renal; 96.5% with TK-10 renal; 79.5% in the experiment on ACHN renal. For the same compound, the growth in the experiment with CAKI-1 renal is 74.6%; with A498 renal it was 51.2%; with CCRF-CEM leukemia, 87.4%; with MOLT-4 leukemia, 87.7%; in the experiment on SR leukemia, 62.5%; in the experiment on RPMI-8226 leukemia it was 35.5%. Besides, the growth in the experiment on OVCAR-5 ovarian is 104%; in the experiment on OVCAR-4 ovarian, 76.1%; in the experiment with SK-OV-3 ovarian it was 74.6%; in the experiment with IGROV1 ovarian, 66.5%; in the experiment with OVCAR-3 ovarian it was 53.1%; in the experiment with HS 578T breast, 63.8%. The growth in the experiment with NCI/ADR-RES ovarian is 83.2%.

Turning to `COc1cc2c(O)n(CCCn3ccnc3)c3c4cnc5cccc(c(=O)c3c2cc1OC)c54`, the growth was 71% in the experiment on SK-MEL-2 melanoma; 49.6% in the experiment with EKVX NSCLC; 19.2% in the experiment on SN12C renal; 64.7% in the experiment on UO-31 renal; 92.7% in the experiment with TK-10 renal; 27.2% in the experiment on ACHN renal. Further, the growth with CAKI-1 renal is 66.4%; in the experiment with A498 renal it was 21.5%; in the experiment with CCRF-CEM leukemia, 11%; in the experiment with MOLT-4 leukemia, 4.13% (active); in the experiment with SR leukemia, 25%; in the experiment on RPMI-8226 leukemia, 19.4%. The growth with OVCAR-8 ovarian is 35.3%; with OVCAR-5 ovarian, 83.1%; in the experiment with OVCAR-4 ovarian, 50.9%; in the experiment on IGROV1 ovarian it was 46.2%; in the experiment on OVCAR-3 ovarian, 44.7%; in the experiment with HS 578T breast, 73.8%. Besides, in the experiment with NCI/ADR-RES ovarian, the growth is 98.3%.

For the compound `C=C1C(=O)O[C@H]2[C@H]1CC/C(COC(=O)/C=C\C(=O)NCc1ccc(Cn3c(=O)sn(-c4ccc(OC)cc4)c3=O)cc1)=C\CC[C@@]1(C)O[C@@H]21`, the growth with SK-MEL-2 melanoma is -54.2% (active); in the experiment on EKVX NSCLC, -82.9% (active); in the experiment with SN12C renal, -96.4% (active); in the experiment with UO-31 renal it was -100% (active); with TK-10 renal, -75.4% (active); with ACHN renal, -98.8% (active). For the same compound, the growth with CAKI-1 renal is -66.1% (active); in the experiment with A498 renal it was 7.18% (active); with CCRF-CEM leukemia it was -11.4% (active); with MOLT-4 leukemia, -26.4% (active); in the experiment on SR leukemia it was -27.3% (active); with OVCAR-8 ovarian, 4.05% (active). Moreover, the growth in the experiment on OVCAR-5 ovarian was -86.8% (active); in the experiment on OVCAR-4 ovarian, -77% (active); with SK-OV-3 ovarian, 61.4%; in the experiment on IGROV1 ovarian, -97.3% (active); in the experiment with OVCAR-3 ovarian, -88.6% (active); in the experiment on HS 578T breast, -21.3% (active). In addition, the growth with NCI/ADR-RES ovarian was -16% (active).
